The test system of assay [1] is Wnt5a (protein binding on small-molecule microarray). Nature of the assay: Wnt5a binders on small-molecule microarray, primary screen, biophysical, 635/667 nm fluorescence (AID 1142).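 Also: fluorescence read at 667 nm with signal to noise per printed feature.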 The following applies: 635 nm fluorescence, higher = more signal.
A short description of assay [2]: cell viability in Huh7 cells, primary screen, cytotoxicity control for HCV replication inhibitor project, CellTiter-Glo luminescence, basal, 48 h (AID 1143).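 Also: Huh7 hepatoma cells carrying a hepatitis C replication reporter with no stimulus; test concentration not given here.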 The following applies: Huh7 HCV replicon, higher = more signal, called active from +8 up or from −8 down. For orientation: ATP-based viability assays read luminescence as a measure of living cells.
Assay [3] can be described thus: P. aeruginosa biofilm formation inhibitors, primary screen, PAO1 strain, BacTiter-Glo luminescence, LB-PBS (AID 1144). The following applies: 12 h, higher = more signal.
Assay [4] in a line: CREB reporter modulators without forskolin, primary screen, cell-based, PC12, CRE-LacZ reporter, unstimulated (AID 1145). The note with it: no forskolin, luminescence, 4.5 h, higher = more signal, called active from +8 up or from −8 down.
A short description of assay [5]: CREB reporter modulators under forskolin, primary screen, cell-based, PC12, CRE-LacZ reporter, forskolin-stimulated (AID 1146).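 Also: PC12 cells with 6xCRE LacZ reporter stimulated by forskolin 10 µM; beta-galactosidase reporter signal reflecting CREB driven transcription.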 The note with it: luminescence, 4.5 h, higher = more signal, called active from +8 up or from −8 down.
The target of assay [6] is Streptavidin (Streptomyces avidinii) (UniProt P22629). Nature of the assay: streptavidin binders on small-molecule microarray, primary screen, artefact control for SMM compound annotation, biophysical, 635/667 nm fluorescence (AID 1147).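 Also: signal reflects streptavidin binding to arrayed compounds as a control protein.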 The note with it: streptavidin binding, higher = more signal.
A short description of assay [7]: small-molecule binders of probe aInhba, primary screen, biochemical, small-molecule microarray, 635/667 nm fluorescence (AID 1148).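 Also: score merges 667nm spot fluorescence with signal-to-noise for antibody binding to printed compounds.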 The note with it: higher = more signal.
Assay [8] deals with Torsin-1A (Homo sapiens) (UniProt O14656). In words: torsin A binders from cell lysate, primary screen, small-molecule microarray, wild-type, 635/667 nm (AID 1149). The following applies: COS7 hTOR1A-WT lysate, 635 nm fluorescence, higher = more signal.
Assay [9] has the same target. In words: small-molecule binders of mutant TOR1A in lysate, primary screen, cell lysate, small-molecule microarray, COS7 lysate, 635/667 nm fluorescence (AID 1150).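 Also: score pools 667 nm emission and signal to noise measuring lysate protein binding.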 The note with it: COS7 hTOR1A mutant lysate, 635 nm fluorescence, higher = more signal.
The test system of assay [10] is Sonic hedgehog protein (Shh). Nature of the assay: small-molecule binders of Shh protein, primary screen, biochemical, small-molecule microarray, 635/667 nm fluorescence (AID 1151).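 Also: Shh protein binding to compounds spotted on small-molecule microarray slides; score combines spot fluorescence intensity with signal-to-noise across triplicate slides.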 The following applies: small-molecule microarray binding, 635 nm fluorescence; higher = more signal.
Assay [11] can be described thus: E. coli DRC41 culture turbidity changes, primary screen, E. coli filamentation inducer project, strain DRC41, OD650, 48 h (AID 1152).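 Also: E. coli MC1000 strain DRC41 lacking acrAB efflux pump and sulA.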 The note with it: E. coli DRC41 (acrAB sulA), higher = more signal, called active from +8 up or from −8 down.
The nature of assay [12]: small-molecule binders of probe aLefty1, primary screen, biochemical, small-molecule microarray, 635/667 nm fluorescence (AID 1153).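 Also: score merges spot fluorescence with signal-to-noise ratio from the scanned slide images.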 The note with it: higher = more signal.
The nature of assay [13]: PSAC antagonists in infected red cells, primary screen, cell-based, P. falciparum Indochina, OD700, 1 h (AID 1154). The following applies: P. falciparum Indochina infected RBC osmotic lysis, higher = more signal, called active from +8 up or from −8 down.
Assay [14] is described as follows: PSAC antagonists in infected red cells, primary screen, cell-based, P. falciparum Indochina, OD700, 2 h (AID 1155).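 Also: lysis reports solute entry through the parasite surface anion channel PSAC; channel blockers reduce lysis of infected cells.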 The following applies: P. falciparum Indochina infected erythrocytes, osmotic lysis OD700; higher = more signal, called active from +8 up or from −8 down.
The nature of assay [15]: osmotic lysis modulators in infected erythrocytes, primary screen, PSAC antagonist project, cell-based, P. falciparum Indochina, OD700, 3 h (AID 1156). The note with it: higher = more signal, called active from +8 up or from −8 down.
A short description of assay [16]: PSAC antagonists in infected red cells, primary screen, cell-based, P. falciparum Indochina, OD700, 18 h (AID 1157). The following applies: P. falciparum Indochina infected erythrocytes, osmotic lysis OD700, 18 h; higher = more signal, called active from +8 up or from −8 down.
Assay [17] is described as follows: modulators of S6 phosphorylation in cells, primary screen, cell-based, A549, cytoblot, luminescence, serum-stimulated (AID 1158).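 Also: serum-stimulated A549 lung adenocarcinoma cells; signal is phosphorylated S6 detected by cytoblot immunostaining with HRP secondary.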 The note with it: A549 phospho-S6 cytoblot, 5 h, higher = more signal.
The target of assay [18] is NADPH oxidase 2 (Homo sapiens) (UniProt P04839). In words: NOX2-dependent H2O2 signal modulators, primary screen, NOX inhibitor project, cell-based, HEK293-NOX2, PMA-stimulated, Amplex Red fluorescence (AID 1159). Also: test concentration not given here. The following applies: 45 min, higher = more signal, called active from +8 up or from −8 down.
The target of assay [19] is NADPH oxidase 4 (Homo sapiens) (UniProt Q9NPH5). Nature of the assay: NOX4-dependent H2O2 signal modulators, primary screen, NOX inhibitor project, cell-based, HEK293-NOX4, tetracycline-induced, Amplex Red fluorescence (AID 1160). The following applies: 45 min, higher = more signal, called active from +8 up or from −8 down.
Assay [20] concerns the target NADPH oxidase 5 (Homo sapiens) (UniProt Q96PH1). Nature of the assay: NOX5-dependent H2O2 signal modulators, primary screen, NOX inhibitor project, cell-based, HEK293-NOX5, Amplex Red fluorescence (AID 1161). The following applies: HEK293-NOX5, ionomycin, 45 min, higher = more signal.

For five molecules, composite z-score and z-score results are on record in PubChem BioAssay.

Calls of active or inactive are those of the source. Unless noted, no rule for the calls is given here.

Sequence of NADPH oxidase 5 (Homo sapiens) (Q96PH1 whole entry, looked up): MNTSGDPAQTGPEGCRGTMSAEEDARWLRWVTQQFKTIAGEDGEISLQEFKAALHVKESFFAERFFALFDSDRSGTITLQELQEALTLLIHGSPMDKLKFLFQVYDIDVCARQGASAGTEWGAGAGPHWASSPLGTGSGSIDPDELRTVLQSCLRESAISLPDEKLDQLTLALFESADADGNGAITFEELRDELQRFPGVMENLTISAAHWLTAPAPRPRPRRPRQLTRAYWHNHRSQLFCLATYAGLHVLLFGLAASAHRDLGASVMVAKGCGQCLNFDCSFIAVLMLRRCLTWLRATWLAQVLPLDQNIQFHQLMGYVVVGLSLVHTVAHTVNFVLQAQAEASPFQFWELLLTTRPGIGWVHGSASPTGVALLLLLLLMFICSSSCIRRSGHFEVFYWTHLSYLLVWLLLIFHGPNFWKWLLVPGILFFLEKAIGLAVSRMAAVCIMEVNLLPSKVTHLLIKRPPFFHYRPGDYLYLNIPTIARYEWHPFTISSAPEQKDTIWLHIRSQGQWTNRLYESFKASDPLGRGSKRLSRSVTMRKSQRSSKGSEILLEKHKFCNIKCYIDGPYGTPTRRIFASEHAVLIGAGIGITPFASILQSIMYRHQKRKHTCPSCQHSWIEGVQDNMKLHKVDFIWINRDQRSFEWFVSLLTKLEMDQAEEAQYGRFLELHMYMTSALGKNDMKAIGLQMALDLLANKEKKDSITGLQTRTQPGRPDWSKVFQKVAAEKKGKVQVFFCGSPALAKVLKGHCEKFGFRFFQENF
Sequence of NADPH oxidase 2 (Homo sapiens) (P04839 whole entry, looked up): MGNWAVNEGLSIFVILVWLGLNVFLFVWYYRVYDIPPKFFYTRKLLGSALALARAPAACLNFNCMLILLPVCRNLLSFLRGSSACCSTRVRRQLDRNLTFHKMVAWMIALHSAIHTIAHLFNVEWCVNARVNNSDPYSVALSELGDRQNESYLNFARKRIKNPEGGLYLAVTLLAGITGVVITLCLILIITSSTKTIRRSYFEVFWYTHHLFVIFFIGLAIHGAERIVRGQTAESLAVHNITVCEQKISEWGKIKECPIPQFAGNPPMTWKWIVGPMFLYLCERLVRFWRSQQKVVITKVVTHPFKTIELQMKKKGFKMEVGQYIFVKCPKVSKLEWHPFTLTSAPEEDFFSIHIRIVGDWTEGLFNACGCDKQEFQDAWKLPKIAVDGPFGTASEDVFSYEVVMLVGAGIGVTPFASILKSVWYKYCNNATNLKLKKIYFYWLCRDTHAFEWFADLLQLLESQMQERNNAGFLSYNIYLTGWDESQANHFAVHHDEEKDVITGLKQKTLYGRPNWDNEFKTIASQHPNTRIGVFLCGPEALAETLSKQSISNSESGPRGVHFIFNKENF
Sequence of NADPH oxidase 4 (Homo sapiens) (Q9NPH5 whole entry, looked up): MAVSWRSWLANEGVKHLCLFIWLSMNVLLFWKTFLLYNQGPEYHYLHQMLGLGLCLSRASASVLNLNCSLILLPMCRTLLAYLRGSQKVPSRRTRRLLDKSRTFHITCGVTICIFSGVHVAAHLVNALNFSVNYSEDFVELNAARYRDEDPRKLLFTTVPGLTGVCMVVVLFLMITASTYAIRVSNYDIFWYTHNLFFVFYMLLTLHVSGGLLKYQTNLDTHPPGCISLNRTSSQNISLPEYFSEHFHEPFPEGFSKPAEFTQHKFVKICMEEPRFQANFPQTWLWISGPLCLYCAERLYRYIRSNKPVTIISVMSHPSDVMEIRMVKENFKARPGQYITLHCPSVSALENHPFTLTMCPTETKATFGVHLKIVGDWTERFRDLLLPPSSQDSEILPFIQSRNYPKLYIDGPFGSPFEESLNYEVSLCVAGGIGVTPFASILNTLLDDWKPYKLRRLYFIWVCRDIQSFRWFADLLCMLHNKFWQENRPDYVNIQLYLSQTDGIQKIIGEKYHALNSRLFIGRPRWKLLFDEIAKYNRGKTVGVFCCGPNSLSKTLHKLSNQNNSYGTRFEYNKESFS
Sequence of Streptavidin (Streptomyces avidinii) (P22629 whole entry, looked up): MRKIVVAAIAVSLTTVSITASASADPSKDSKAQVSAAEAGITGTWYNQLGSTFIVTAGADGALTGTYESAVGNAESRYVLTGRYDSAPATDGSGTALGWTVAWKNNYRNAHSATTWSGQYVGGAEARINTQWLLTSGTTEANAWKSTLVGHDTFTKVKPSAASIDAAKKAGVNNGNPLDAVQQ
Sequence of Torsin-1A (Homo sapiens) (O14656 whole entry, looked up): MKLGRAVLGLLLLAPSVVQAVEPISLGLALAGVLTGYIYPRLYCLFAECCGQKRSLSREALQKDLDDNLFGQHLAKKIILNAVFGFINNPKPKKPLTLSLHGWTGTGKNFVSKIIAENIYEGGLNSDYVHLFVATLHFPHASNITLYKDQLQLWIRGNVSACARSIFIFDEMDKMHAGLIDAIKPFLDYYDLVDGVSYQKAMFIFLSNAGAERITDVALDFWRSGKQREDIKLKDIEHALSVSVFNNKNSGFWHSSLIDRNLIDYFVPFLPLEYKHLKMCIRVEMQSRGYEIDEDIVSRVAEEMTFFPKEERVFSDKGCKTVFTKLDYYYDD

For the molecule `OCCCC1=CC(c2ccc(CN3CCCC3)cc2)N(Cc2sc3ccccc3c2Cl)CC1` (stereo not given), the composite z-score came out at 0.774 in assay [1]; 0.37 in [6]; 0.0633 in assay [7]; 0.598 with Torsin-1A (Homo sapiens) [8]; 0.842 with Torsin-1A (Homo sapiens) [9]; 1.46 in assay [10]. This molecule also came in with a composite z-score in [12] of 0.527. Also, the z-score in assay [2] is -2.99 (inactive); in assay [3], 0.00672 (inactive); in assay [4] it was 0.96 (inactive); in assay [5], -0.134 (inactive); in assay [11] it was -1.6 (inactive); in assay [13] it was 7.15 (inactive). The z-score in assay [14] is 1.29 (inactive); in [15], 0.314 (inactive); in assay [16], 1.19 (inactive); in assay [17] it was -0.319; in assay [18], -5.42 (inactive); in [19] it was -2.03 (inactive). In assay [20], this molecule showed a z-score of -2.27.

In the case of `CN(C)C(=O)[C@]1(CCS(=O)(=O)c2ccccc2)N=C(c2ccc(OCCCO)cc2)O[C@@H]1c1ccccc1N=[N+]=[N-]`, the composite z-score in assay [1] was 0.758; in [6], 2.06; in assay [7] it was 0.246; with Torsin-1A (Homo sapiens) [8] it was 1.42; with Torsin-1A (Homo sapiens) [9] it was 1.78; in assay [10], 0.605. For the same molecule, the composite z-score in assay [12] was 0.382. Also, the z-score was -2.79 (inactive) in [2]; 0.0474 (inactive) in assay [3]; 1.92 (inactive) in assay [4]; -0.977 (inactive) in [5]; -0.0791 (inactive) in [11]; 31.2 (active) in assay [13]. The z-score in assay [14] was 27.2 (active); in [15], 2.03 (inactive); in assay [16] it was 6.58 (inactive); in assay [17] it was 0.178; in [18] it was 0.502 (inactive); in [19], 1.64 (inactive). For the same molecule, the z-score in assay [20] stood at 1.24.

Consider `COCCCNC(=O)[C@]1(CCS(=O)(=O)c2ccccc2)N=C(c2ccc(OCCCO)cc2)O[C@@H]1c1ccccc1N=[N+]=[N-]`, for which the composite z-score in [1] is 1.02; in [6] it was 1.31; in assay [7], -0.0907; with Torsin-1A (Homo sapiens) [8] it was 0.602; with Torsin-1A (Homo sapiens) [9], 0.441; in assay [10], -0.498. This molecule yielded a composite z-score in assay [12] of -0.0087. Also, the z-score was -2.78 (inactive) in assay [2]; 2.09 (inactive) in assay [3]; 0.297 (inactive) in assay [4]; -1.27 (inactive) in assay [5]; 0.308 (inactive) in [11]; 29.8 (active) in assay [13]. The z-score in assay [14] was 28.1 (active); in [15], 1.67 (inactive); in [16] it was 2.02 (inactive); in [17], 0.737; in [18], 0.867 (inactive); in assay [19], 0.235 (inactive). This molecule also yielded a z-score in assay [20] of -0.901.

Consider `COC(=O)[C@@]1(Cc2ccccc2)[C@H]2c3cc(C(=O)N(C)C)n(CCN4CNCC4=O)c3C[C@H]2CN1C(=O)c1ccccc1`, for which the composite z-score in assay [1] was 0.569; in assay [6], 1.54; in [7] it was 1.28; in the assay with Torsin-1A (Homo sapiens) [8], 3.83; in the assay with Torsin-1A (Homo sapiens) [9], 4.06; in assay [10], -1.85. This molecule also showed a composite z-score in assay [12] of 0.673. The z-score in assay [2] is 0.106 (inactive); in assay [3], -0.505 (inactive); in assay [4], 0.0007 (inactive); in assay [5], 0.547 (inactive); in assay [11], -0.65 (inactive); in [13], 0.274 (inactive). In addition, the z-score in assay [14] was 0.759 (inactive); in assay [15] it was 0.307 (inactive); in assay [16], 0.789 (inactive); in assay [17], -0.646; in assay [18], 0.61 (inactive); in [19] it was 0.554 (inactive). This molecule returned a z-score in assay [20] of 0.0884.

Consider `O=C1OCCC/C=C\[C@H]2OC34C=CCN(CCN5CCOCC5)C(=O)[C@H]3N(CCCCCCO)C(=O)[C@@H]4C12` (stereo not given in full), for which the composite z-score is -0.089 in [1]; -0.215 in assay [6]; -0.0791 in assay [7]; 0.944 in the assay with Torsin-1A (Homo sapiens) [8]; -0.404 in the assay with Torsin-1A (Homo sapiens) [9]; 0.837 in assay [10]. This molecule had a composite z-score in [12] of 0.369. Further, the z-score in [2] is -0.129 (inactive); in [3], -1.18 (inactive); in [4] it was 0.325 (inactive); in [5], -0.0772 (inactive); in assay [11] it was 1.76 (inactive); in assay [13], 3.78 (inactive). Further, the z-score in assay [14] was -0.652 (inactive); in [15] it was 0.752 (inactive); in assay [16], -0.774 (inactive); in assay [17], 1.66; in assay [18] it was 0.752 (inactive); in [19] it was -0.153 (inactive). This molecule also registered a z-score in assay [20] of 1.9.
